Source: PubChem BioAssay (NCI)
Values joined by “and” are separate entries in the source; they are usually repeats but may differ in a detail not shown here. Equal entries are not always repeated. The panel holds about 79,000 compounds, 15% with a hit somewhere; the sample as a whole holds those more often. A number with no mark means an inactive call. Active and inactive are the calls of the source. Rule as the data show it: active = growth inhibition above about 70%; inactive = the rest.

What was measured:
[1] = NCI Yeast Anticancer Drug Screen. Data for the rad50 strain (AID 155);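 also: 0% = growth of vehicle-only cultures of the same strain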; conditions: S. cerevisiae rad50 strain growth inhibition; at 50.0 µM; active compounds read high
Method in brief: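 Inhibition values express reduced yeast growth in compound-treated cultures relative to vehicle-treated controls.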

[2] = NCI Yeast Anticancer Drug Screen. Data for the mec2-1 strain (AID 157); conditions: S. cerevisiae mec2-1 strain, at 50.0 µM, active compounds read high
Method in brief: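 Test agents were screened against the mec2-1 yeast strain, with defined DNA repair or cell cycle alteration. Growth was scored as inhibition against vehicle-only controls.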

[3] = NCI Yeast Anticancer Drug Screen. Data for the sgs1 mgt1 strain (AID 161);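 also: 0% = growth of cultures given vehicle only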; conditions: S. cerevisiae sgs1 mgt1 strain, at 50.0 µM, active compounds read high
Method in brief: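 Mutant yeast exposed to compound; growth scored against vehicle-only wells.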

[4] = NCI Yeast Anticancer Drug Screen. Data for the cln2 rad14 strain (AID 165);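 also: 0% = growth equal to vehicle treated cultures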; conditions: S. cerevisiae cln2 rad14 strain, at 50.0 µM, active compounds read high
Method in brief: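 Growth of compound-exposed yeast (cln2 rad14 genotype) measured and expressed as inhibition relative to vehicle.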

[5] = NCI Yeast Anticancer Drug Screen. Data for the bub3 strain (AID 167); conditions: S. cerevisiae bub3 mutant strain, at 50.0 µM, active compounds read high
Method in brief: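 Steps: expose the mutant yeast strain to compound; grow alongside vehicle-treated cultures; measure growth; express inhibition against the vehicle cultures.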

[6] = NCI Yeast Anticancer Drug Screen. Data for the mlh1 rad18 strain (AID 175); conditions: S. cerevisiae mlh1 rad18 strain growth inhibition; at 50.0 µM; active compounds read high
Method in brief: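 In this whole-cell yeast screen, a strain with altered DNA damage repair is challenged with compound, and its growth is measured against matched vehicle-treated controls.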

Row | SMILES | growth inhibition [1] | growth inhibition [2] | growth inhibition [3] | growth inhibition [4] | growth inhibition [5] | growth inhibition [6]
1 | CC1CC2OC(=O)C(CN3CC3)C2CC2(C)C(O)CC(O)C12 (stereo not drawn) | 32.2% | 30.3% | 32.5% | -4.1% | 10.3% | 26.1%
2 | CCOP(=O)(OCC)C1CC(C(C)C)CC=C1C (stereo not drawn) | 5.4% | -8.95% | -2.15% | 1.25% | 3.75% | 15.1%
3 | CSc1sc2ccccc2[s+]1 | -10.8% | -5.4% | -0.35% | 10.6% | 9.55% | 3.35%
4 | C(=C/[PH+](c1ccccc1)c1ccccc1)/[PH+](c1ccccc1)c1ccccc1.C(=C/[PH+](c1ccccc1)c1ccccc1)/[PH+](c1ccccc1)c1ccccc1.C(=C/[PH+](c1ccccc1)c1ccccc1)/[PH+](c1ccccc1)c1ccccc1.[Pt] | 8.65% | 17.6% | 36% | 36.9% | 13.8% | 36.5%
5 | CC(=O)[O-].Cn1ccnc1CNCc1nccn1C.[Cu+2].[O-][Cl+3]([O-])([O-])[O-] | 18.9% | 3.2% | 3.3% | 18.6% | -1.4% | 5.25%
6 | CSCCC([NH-])C(=O)O.CSCCC([NH-])C(=O)O.[Cu+2] (stereo not drawn) | -18.1% | 7.95% | -9.2% | -33.3% | -13.1% | -2.5%
7 | C[N+](C)(C)CCP(=O)([O-])O | -3.3% | 0% | 1.55% | -13.1% | -3.1% | 5.45%
8 | COc1ccc(C(N)Cc2ccccc2)cc1 (stereo not drawn) | 10.8% | 3.15% | 10.8% | 9.85% | 3.5% | -2.35%
9 | COP(=O)(OC)C(=O)c1ccccc1 | -11.6% | -17.2% | -7.8% | -31.9% | -23.8% | -16.1%
10 | CN(Cc1ccccc1)CC(O)c1ccccc1Cl (stereo not drawn) | -0.75% | -2.7% | 21.4% | -28.2% | 13.3% | 25.1%
11 | O=C1NC(=S)NC(=O)C1=CC1CC1 | 22.6% | 13.8% | 17.4% | 19.6% | 9.2% | 29.6%
12 | O=C(CC(=O)C(F)(F)C(F)(F)C(F)(F)F)c1ccco1.[Fe] | 25.3% | 24.7% | 23.6% | 13.6% | 15.7% | 17.9%
13 | [C-]#[O+].[C-]#[O+].[C-]#[O+].[C-]#[O+].[W].c1ccc([PH+](CC[PH+](c2ccccc2)c2ccccc2)c2ccccc2)cc1 | -2.9% | 5.2% | -10.4% | -8% | -7.5% | 8.95%
14 | O=C(O)[C@@H]1C2CCC(C[C@@H]1O)N2C(=O)c1ccccc1 (stereo partly drawn) | -12.8% | -3.55% | 2.85% | -33.5% | -15.4% | -1.2%
15 | CCOc1ccc2c(N/N=C/c3ccc(N(CCCl)CCCl)cc3)cc(C)nc2c1 | 96.3% (active) | 97.6% (active) | 97.3% (active) | 97.8% (active) | 95.7% (active) | 96.3% (active)
16 | CCOP(=O)(OCC)C(C)(CC)/N=C(\N)NC#N (stereo not drawn) | -4.8% | -36.9% | -8.85% | 12% | 15% | -18.1%
17 | [Cl][Sn]([Cl])([c]1ccccc1)[c]1ccccc1.c1ccncc1 | 96.8% (active) | 98.8% (active) | 98.8% (active) | 97.5% (active) | 98.1% (active) | 97.7% (active)
18 | Cc1cccc(N)c1N | 24.1% | -15.1% | 11.1% | 0.4% | -0.45% | 13.7%
19 | c1cc2c3c(cccc3c1)CC2 | -22.4% | 35.4% | -0.65% | -16.3% | 44.4% | -14.6%

Row | SMILES | growth inhibition [1] | growth inhibition [2] | growth inhibition [3] | growth inhibition [4] | growth inhibition [5] | growth inhibition [6]
20 | NNc1ncc[nH]1 | -0.05% | 1.2% | -9.2% | -1% | 12.8% | 4.55%
21 | C=CC[As](=O)(O)c1ccccc1Cl | 96% (active) | 99.5% (active) | 99.5% (active) | 84.2% (active) | 98.3% (active) | 99% (active)
22 | CC(C)CCCC(C)[C@H]1CCC2[C@@H]3CCC4Cc5nc6c(nc5C[C@]4(C)C3CC[C@@]21C)CC1CC[C@@H]2C(CC[C@@]3(C)C2CC[C@@H]3O)[C@@]1(C)C6 (stereo partly drawn) | -7.05% | -37.7% | -12% | -7.9% | 12.8% | 7.95%
23 | CC1C2Cc3ccc(O)cc3C1(C)CCN2C (stereo not drawn) | 37% | 29.6% | 30.6% | 17.6% | 35% | 16.1%
24 | COc1cc2ccnc(C3(OC(=O)c4ccccc4)CCN(CCc4ccccc4)CC3)c2cc1OC | -1.3% | -7.15% | -21.9% | -17.1% | 2.95% | -0.95%
25 | CN1CN(c2ccccc2)C2(CCN(CCc3csc4ccccc34)CC2)C1=O | 29.9% | 12.2% | 17.8% | 16.9% | 3.5% | 19.4%
26 | CN(C(=[Se])[Se]C(=[Se])N(C)C1CCCCC1)C1CCCCC1 | 19.4% | 5% | 8.35% | 18.4% | 0.4% | 12.6%
27 | C[C@]12Cc3sc(N)nc3C[C@@H]1CC[C@@H]1[C@@H]2CC[C@@]2(C)[C@H]1CC[C@]2(C)O | -21.5% | -18.4% | 11% | -32% | 25.6% | -4.95%
28 | O=C1CC2OCC=C3CN4CCC56c7ccccc7N1C5C2C3CC46O (stereo not drawn) | 25.3% | -21.2% | 6.1% | -1.2% | 30.7% | -62.1%
29 | Cc1nn[n-]n1.N.N.N.N.N.[Cl-].[Co+3] | 4.25% | 6.3% | 22.1% | 27.9% | 9.6% | 13.1%
30 | COC1OC2COC(c3ccccc3)OC2C2N=C(N)N([N+](=O)[O-])C12OS(C)(=O)=O (stereo not drawn) | -4.8% | -5.4% | -12.2% | -21.1% | -3.6% | 3.75%
31 | Nc1cc(S(=O)(=O)F)ccc1Cl | 26.3% | 6.1% | 20.1% | 35.5% | 22.9% | 23.6%
32 | CC(Br)C(=O)NC(C)C(=O)O (stereo not drawn) | -19.6% and -15.2% | -16.6% and -19.9% | -12.4% | 5.75% | -17.6% | -28.6% and -21.2%
33 | CC1(C(N)Cc2c[nH]c3ccccc23)OCCO1 (stereo not drawn) | -7.7% | -0.1% | -28.6% | -6.55% | -0.25% | 4.1%
34 | CC1CCC2N(C1)CC1C3(O)CC45OC6(O)C(O)CCC4(C)C6CCC5C3(O)CC(O)C1(O)C2(C)O (stereo not drawn) | -19.9% and -2.1% | -17.9% and -31.1% | -2.9% and -17.4% | -21.6% and 9.15% | -31.2% and -0.4% | 6.5% and -15.3%
35 | C/C(=N\N=C(N)N)C(CN1CCCCC1)C(c1ccccc1)c1c(O)c2ccccc2oc1=O (stereo not drawn) | 13.7% | -2.6% | 10.6% | 24.4% | 28.9% | 16.9%
36 | C[N+](C)(C)NP(=O)(N[N+](C)(C)C)c1ccccc1 | 3.2% | -8.15% | -19.3% | 11.6% | 1.95% | -11.1%
37 | CC(C(=O)O)C(Br)C(=O)O (stereo not drawn) | -9% | -8.7% | 1.7% | 3.55% | 5.85% | 9.7%
38 | COC1=CC(=Nc2ccc(N(CCCl)CCCl)cc2)C=CC1=O | 17.6% | 26.8% | 14.3% | 11.4% | 15.1% | 28.6%
